Reference: paper PMC3218832

Tests used:
Assay in all cases: protein binding microarray; high values mean tight binding
Conditions in all cases: dsDNA, one strand shown
RELARELA (p65 homodimer) = RELARELA (p65 homodimer) (Homo sapiens, UniProt Q04206 1-307)
p50p50 homodimer = p50p50 homodimer (Homo sapiens, UniProt P19838 7-356)
p52p52 homodimer = biological target: T1, p52p52 homodimer (Homo sapiens, UniProt Q00653 4-332)
T1 sequence: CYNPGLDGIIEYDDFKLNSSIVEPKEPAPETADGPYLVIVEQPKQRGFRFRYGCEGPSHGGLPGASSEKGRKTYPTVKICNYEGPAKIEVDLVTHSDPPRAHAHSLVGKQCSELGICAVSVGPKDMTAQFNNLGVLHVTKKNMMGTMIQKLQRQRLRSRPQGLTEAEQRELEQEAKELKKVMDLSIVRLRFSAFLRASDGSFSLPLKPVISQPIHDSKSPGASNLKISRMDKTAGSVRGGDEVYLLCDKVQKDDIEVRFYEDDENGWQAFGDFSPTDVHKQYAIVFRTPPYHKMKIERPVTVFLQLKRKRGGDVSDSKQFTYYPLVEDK

[1] = biological target: RELA (p65) subunit of heterodimer;p50 subunit (Homo sapiens;Homo sapiens, UniProt Q04206;P19838 1-307;7-356)
[2] = biological target: RELA (p65) subunit of heterodimer;p52 subunit (Homo sapiens;Homo sapiens, UniProt Q04206;Q00653 1-307;4-332)
RELB subunit;p50 subunit = RELB subunit;p50 subunit (Homo sapiens;Homo sapiens, UniProt Q01201;P19838 120-401;7-356)
RELB subunit;p52 subunit = biological target: T2, RELB subunit;p52 subunit (Homo sapiens;Homo sapiens, UniProt Q01201;Q00653 120-401;4-332)
T2 sequence 1: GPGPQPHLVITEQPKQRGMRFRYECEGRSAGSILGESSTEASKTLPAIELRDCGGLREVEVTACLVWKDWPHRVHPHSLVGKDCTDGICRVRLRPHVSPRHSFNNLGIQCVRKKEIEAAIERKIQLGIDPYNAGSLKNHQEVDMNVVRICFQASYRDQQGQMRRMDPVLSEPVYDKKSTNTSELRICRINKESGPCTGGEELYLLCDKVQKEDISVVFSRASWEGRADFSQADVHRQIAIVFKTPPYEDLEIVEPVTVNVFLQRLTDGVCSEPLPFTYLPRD
T2 sequence 2: T1 sequence

[3] = biological target: C-Rel subunit;p50 subunit (Homo sapiens;Homo sapiens, UniProt Q04864;P19838 1-285;7-356)
[4] = biological target: T3, C-Rel subunit;p52 subunit (Homo sapiens;Homo sapiens, UniProt Q04864;Q00653 1-285;4-332)
T3 sequence 1: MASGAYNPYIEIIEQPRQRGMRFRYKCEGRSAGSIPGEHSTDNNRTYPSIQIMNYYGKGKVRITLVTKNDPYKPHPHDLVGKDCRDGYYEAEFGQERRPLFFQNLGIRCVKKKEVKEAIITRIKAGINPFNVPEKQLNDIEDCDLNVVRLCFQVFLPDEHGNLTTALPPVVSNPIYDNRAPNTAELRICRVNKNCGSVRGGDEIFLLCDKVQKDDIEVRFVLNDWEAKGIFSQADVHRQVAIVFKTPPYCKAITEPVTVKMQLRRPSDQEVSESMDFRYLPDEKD
T3 sequence 2: T1 sequence

Sequence of RELARELA (p65 homodimer) (Q04206 1-307): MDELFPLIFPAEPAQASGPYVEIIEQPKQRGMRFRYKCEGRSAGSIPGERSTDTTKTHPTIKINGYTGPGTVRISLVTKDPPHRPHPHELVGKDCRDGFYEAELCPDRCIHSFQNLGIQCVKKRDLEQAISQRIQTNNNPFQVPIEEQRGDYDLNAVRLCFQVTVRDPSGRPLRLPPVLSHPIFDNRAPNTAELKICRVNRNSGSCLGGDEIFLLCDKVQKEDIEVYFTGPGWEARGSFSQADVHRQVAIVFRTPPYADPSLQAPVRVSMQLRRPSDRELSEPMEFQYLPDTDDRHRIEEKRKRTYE
Sequence of RELA (p65) subunit of heterodimer;p50 subunit (Q04206 1-307, chain 1 of 2): as the sequence (Q04206 1-307) above
Sequence of RELA (p65) subunit of heterodimer;p50 subunit (P19838 7-356, chain 2 of 2): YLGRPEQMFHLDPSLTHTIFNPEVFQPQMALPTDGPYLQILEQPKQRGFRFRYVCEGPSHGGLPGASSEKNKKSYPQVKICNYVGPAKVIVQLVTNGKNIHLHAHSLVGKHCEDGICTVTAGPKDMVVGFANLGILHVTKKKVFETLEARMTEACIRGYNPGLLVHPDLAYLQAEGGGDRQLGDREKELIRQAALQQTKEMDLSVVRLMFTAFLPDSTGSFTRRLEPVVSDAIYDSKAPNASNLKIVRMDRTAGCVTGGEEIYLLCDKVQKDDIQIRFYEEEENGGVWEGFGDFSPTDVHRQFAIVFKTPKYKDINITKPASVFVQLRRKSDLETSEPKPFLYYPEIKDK
Sequence of p50p50 homodimer (P19838 7-356): as the sequence (P19838 7-356, chain 2 of 2) above

Row | Sequence | binding signal (RELARELA (p65 homodimer)) | binding signal (p50p50 homodimer) | binding signal (p52p52 homodimer) | binding signal [1] | binding signal [2] | binding signal (RELB subunit;p50 subunit) | binding signal (RELB subunit;p52 subunit) | binding signal [3] | binding signal [4]
1 | AAAAACATCCT | -0.23 z-score | -0.94 z-score | -0.575 z-score | -0.766 z-score | -0.82 z-score | -0.865 z-score | -0.741 z-score | -1.09 z-score | -0.784 z-score
2 | CGAGTTCTCCC | 0.00528 z-score | 0.1 z-score | -0.0592 z-score | 0.0957 z-score | -0.132 z-score | 0.367 z-score | 0.182 z-score | -0.0444 z-score | -0.16 z-score
3 | GAAGTGGCCCC | -1.02 z-score | -0.225 z-score | -0.401 z-score | -0.503 z-score | -0.265 z-score | -0.183 z-score | -0.112 z-score | -0.347 z-score | -0.316 z-score
4 | CAGATGTTCCT | -0.208 z-score | -2.01 z-score | -0.586 z-score | -0.746 z-score | -0.87 z-score | -1.02 z-score | -0.843 z-score | -1.15 z-score | -0.842 z-score
5 | GAAGAAATCCC | 1.23 z-score | 0.872 z-score | 0.93 z-score | 0.96 z-score | 0.759 z-score | 0.876 z-score | 0.618 z-score | 0.892 z-score | 0.641 z-score
6 | GGAAGACTCCT | -0.12 z-score | -1.87 z-score | -0.778 z-score | -0.958 z-score | -1.02 z-score | -1.23 z-score | -0.943 z-score | -1.17 z-score | -0.891 z-score
7 | CAGTACGCCCT | -0.311 z-score | -1.79 z-score | -0.678 z-score | -0.914 z-score | -0.662 z-score | -0.89 z-score | -0.84 z-score | -1.25 z-score | -0.761 z-score
8 | AAGTTTCTCCC | 0.793 z-score | 0.601 z-score | 0.198 z-score | 0.383 z-score | 0.17 z-score | 0.576 z-score | 0.357 z-score | 0.423 z-score | 0.189 z-score
9 | AAGTGGGTCCC | -0.651 z-score | -0.324 z-score | -0.0356 z-score | -0.468 z-score | -0.433 z-score | -0.00499 z-score | -0.124 z-score | -0.493 z-score | -0.609 z-score
10 | AAAAGAATCCC | 0.306 z-score | 0.444 z-score | 0.44 z-score | 0.389 z-score | 0.575 z-score | 0.356 z-score | 0.317 z-score | 0.495 z-score | 0.359 z-score
11 | AGAGGCCTCCT | -0.539 z-score | -1.92 z-score | -0.785 z-score | -1.08 z-score | -1.07 z-score | -1.08 z-score | -0.973 z-score | -1.66 z-score | -0.937 z-score
12 | CAAGACGCCCT | -0.812 z-score | -2.01 z-score | -0.745 z-score | -0.983 z-score | -0.966 z-score | -1.04 z-score | -0.904 z-score | -1.34 z-score | -0.839 z-score
13 | CAAAAGACCCT | -0.503 z-score | 0.305 z-score | -0.0206 z-score | 0 z-score | 0.196 z-score | -0.111 z-score | -0.0281 z-score | -0.615 z-score | 0.0358 z-score
14 | AAGTACATCCC | 0.78 z-score | -0.756 z-score | -0.37 z-score | -0.432 z-score | -0.425 z-score | -0.551 z-score | -0.549 z-score | -0.042 z-score | -0.446 z-score
15 | AGAAGCTCCCT | -0.425 z-score | 0.158 z-score | -0.322 z-score | -0.103 z-score | -0.284 z-score | -0.0298 z-score | -0.239 z-score | -0.54 z-score | -0.52 z-score
16 | GAATAGCTCCC | -0.473 z-score | -0.795 z-score | -0.577 z-score | -0.627 z-score | -0.84 z-score | -0.753 z-score | -0.873 z-score | -1.16 z-score | -0.82 z-score
17 | CAAATGCCCCT | 0.347 z-score | 1.15 z-score | 1.14 z-score | 1.2 z-score | 1.19 z-score | 1.21 z-score | 1.47 z-score | 0.882 z-score | 1.38 z-score
18 | CAATTACCCCT | 0.378 z-score | 1.06 z-score | 0.863 z-score | 0.727 z-score | 1.01 z-score | 0.941 z-score | 1.38 z-score | 0.652 z-score | 0.899 z-score
19 | GGAGAAACCCT | 0.379 z-score | -0.144 z-score | 0.127 z-score | 0.478 z-score | 0.623 z-score | -0.35 z-score | 0.176 z-score | 0.255 z-score | 0.637 z-score
20 | AAGGGCGTCCT | -1.14 z-score | -1.28 z-score | -0.61 z-score | -1.06 z-score | -0.909 z-score | -0.994 z-score | -0.788 z-score | -1.25 z-score | -0.659 z-score
21 | CGGATGGTCCC | 0.128 z-score | -0.139 z-score | -0.00887 z-score | 0.132 z-score | 0.027 z-score | -0.0363 z-score | -0.117 z-score | 0.0204 z-score | 0.154 z-score
22 | CAATGAATCCC | -0.259 z-score | -0.487 z-score | -0.235 z-score | -0.428 z-score | -0.353 z-score | -0.22 z-score | -0.356 z-score | -0.0958 z-score | -0.345 z-score
23 | AAGGGCACCCC | -0.322 z-score | -0.576 z-score | -0.342 z-score | -0.454 z-score | -0.414 z-score | -0.379 z-score | -0.217 z-score | -0.33 z-score | -0.364 z-score
24 | CGAGGCATCCC | -0.716 z-score | -1.34 z-score | -0.635 z-score | -1.05 z-score | -0.831 z-score | -0.973 z-score | -0.906 z-score | -1.02 z-score | -0.807 z-score
25 | AGGGGAGTCCT | 0.691 z-score | 0.962 z-score | 1.64 z-score | 0.872 z-score | 1.1 z-score | 0.907 z-score | 0.881 z-score | 0.64 z-score | 0.78 z-score
26 | GAAGGAGTCCT | -0.288 z-score | -1.55 z-score | -0.648 z-score | -0.892 z-score | -0.934 z-score | -0.985 z-score | -0.808 z-score | -1.08 z-score | -0.746 z-score
27 | GAGGACGTCCC | 0.381 z-score | 0.144 z-score | 0.388 z-score | 0.0977 z-score | 0.262 z-score | 0.14 z-score | 0.0168 z-score | 0.15 z-score | 0.205 z-score
28 | AAAAATTCCCC | 3.28 z-score | 1.42 z-score | 2.98 z-score | 2.27 z-score | 2.54 z-score | 2.96 z-score | 2.46 z-score | 2.04 z-score | 2.78 z-score
29 | AAGAACACCCC | -0.22 z-score | 0.317 z-score | 0.0847 z-score | 0.107 z-score | 0.232 z-score | 0.176 z-score | 0.504 z-score | 0.232 z-score | 0.274 z-score
30 | CGATTAACCCT | -0.485 z-score | -0.551 z-score | -0.421 z-score | -0.497 z-score | -0.556 z-score | -0.691 z-score | -0.624 z-score | -0.83 z-score | -0.644 z-score
